According to PubChem BioAssay AID651605 (National Center for Advancing Translational Sciences (NCATS), 2012):
Several values for one entry are separate records, joined by “and”; a condition that tells them apart may be missing. Equal values may be shown once. Inconclusive results are not listed. Activity calls are given as the source filed them. Calls come from the whole dose curve; as a rule, active = well fitted inhibition curve with a large enough effect; inconclusive = small, poorly fitted or top-dose-only effect; inactive = flat fitted curve, though single readings scatter.

Target: Ubiquitin carboxyl-terminal hydrolase 1 (Homo sapiens) (UniProt O94782)
Test: Inhibitors of USP1/UAF1: SAR in Primary Assay
Details: Recombinant USP1/UAF1, Ub-Rhodamine cleavage fluorescence; series mostly up to 57.1 µM
Source text: Deubiquitinating enzymes (DUBs) are a class of enzymes that can cleave isopeptide bond formed between the C-terminal carboxylate of ubiquitin and a lysine side-chain amino group on the target protein. Among them, ubiquitin specific proteases (USPs) constitute the largest DUB family. Human USPs are emerging as promising targets for pharmacological intervention because of their connection to a number of human diseases, including prostate, colon and breast cancer (1, 2), pediatric acute lymphoblastic leukemia (3), and familial cylindromatosis (4). The advantage of inhibiting USPs lies in the potential specificity of therapeutic intervention that can lead to better efficacy and reduce nonspecific side effects. In a collaboration between the University of Delaware and the NIH Chemical Genomics Center, a high-throughput screen assay was developed to screen for USP1/UAF1 inhibitors (5). This assay was used to test the analogs that were synthesized based on SAR around the original hit. NIH Chemical Genomics Center [NCGC] NIH Molecular Libraries Probe Centers Network [MLPCN] MLPCN Grant: DA030552-01 Assay Submitter (PI): Zhihao Zhuang, University of Delaware 1. Priolo, C., et al. (2006) The isopeptidase USP2a protects human prostate cancer from apoptosis. Cancer Res 66, 8625-8632 2. Popov, N., et al. (2007) The ubiquitin-specific protease USP28 is required for MYC stability. Nat Cell Biol 9, 765-774 3. De Pitta, C., et al. (2005) A leukemia-enriched cDNA microarray platform identifies new transcripts with relevance to the biology of pediatric acute lymphoblastic leukemia. Haematologica 90, 890-898 4. Kovalenko, A., et al. (2003) The tumour suppressor CYLD negatively regulates NF-kappaB signalling by deubiquitination. Nature 424, 801-805 5. Chen, J., et al. (2011) Selective and cell-active inhibitors of the USP1/ UAF1 deubiquitinase complex reverse cisplatin resistance in non-small cell lung cancer cells. Chem Bio 18(11):1390-400.
3 microliters of reagents (buffer in columns 3 and 4 as negative control and 1nM USP1/UAF1 complex in columns 1, 2, and 5-48) are dispensed into Greiner black solid bottom 1536-well assay plates. Compounds are then transferred via Kalypsys pin tool equipped with 1536-pin array (10nl slotted pins, V&P Scientific, San Diego, CA). Following an incubation step of 15 min at room temperature, 1ul of Ub-Rho substrate (150nM final concentration) is added to initiate the reaction. The plates are immediately centrifuged at 1000 rpm for 15 seconds, and subsequently transferred to a ViewLux high-throughput CCD imager (PerkinElmer) wherein kinetic measurements of fluorescence are acquired using 480 nm excitation/540 nm emission filter set (6 reads every 60 seconds, see Table 1). All reagents are diluted in an assay buffer consisting of 50mM HEPES (pH 7.8), 0.5mM EDTA, 0.1 mg/ml BSA, 1mM TCEP, and 0.01% Tween-20.

Sequence of Ubiquitin carboxyl-terminal hydrolase 1 (Homo sapiens) (O94782 whole entry, looked up): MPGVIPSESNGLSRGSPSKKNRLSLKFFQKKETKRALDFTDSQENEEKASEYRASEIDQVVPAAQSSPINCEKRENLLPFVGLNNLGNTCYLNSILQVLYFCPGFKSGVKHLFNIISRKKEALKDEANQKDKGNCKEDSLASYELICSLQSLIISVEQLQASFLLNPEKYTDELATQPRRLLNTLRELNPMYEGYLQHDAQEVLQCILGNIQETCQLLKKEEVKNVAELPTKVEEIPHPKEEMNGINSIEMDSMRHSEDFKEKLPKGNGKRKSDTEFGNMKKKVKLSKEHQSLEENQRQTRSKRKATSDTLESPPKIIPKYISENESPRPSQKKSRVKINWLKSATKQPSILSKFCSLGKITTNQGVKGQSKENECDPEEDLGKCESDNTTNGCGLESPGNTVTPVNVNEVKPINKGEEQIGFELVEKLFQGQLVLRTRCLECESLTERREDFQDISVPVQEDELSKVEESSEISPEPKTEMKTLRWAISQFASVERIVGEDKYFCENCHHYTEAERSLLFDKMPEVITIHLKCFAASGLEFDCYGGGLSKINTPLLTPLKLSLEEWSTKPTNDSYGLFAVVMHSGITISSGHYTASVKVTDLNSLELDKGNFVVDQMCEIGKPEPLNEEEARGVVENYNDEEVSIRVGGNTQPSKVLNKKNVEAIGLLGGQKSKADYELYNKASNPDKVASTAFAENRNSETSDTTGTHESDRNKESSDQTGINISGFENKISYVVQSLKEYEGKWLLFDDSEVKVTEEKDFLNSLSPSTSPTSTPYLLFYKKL

| Structure (SMILES) | Potency |
| --- | --- |
| CC(C)c1ccccc1-c1ncc(F)c(NCc2ccc(-c3cccnc3)s2)n1 | 242 nM (active) |
| Fc1cnc(-c2ccccc2C(F)F)nc1NCc1ccc(-c2ccn[nH]2)cc1 | 1520 nM (active) |
| c1cncc(-c2ccc(CNc3nc(N4CCOCC4)nc4ccccc34)cc2)c1 | inactive |
| Cc1ccccc1-c1nc(NCc2ccc(-c3cccnc3)cc2)c2ccccc2n1 | 482 nM (active) |
| Cc1cnc(-c2ccccc2C(F)F)nc1NCc1ccc(-n2ccnn2)cc1 | 482 nM (active) |
| Cc1cnc(-c2ccccc2C(F)(F)F)nc1NCc1ccc(-c2cccnc2)cc1 | 271 nM (active) |
| CC(C)c1ccccc1-c1nc(NCc2ccc(-c3cccnc3)cc2)c2occc2n1 | 152 nM (active) |
| FC(F)(F)c1ccccc1-c1nc(NCc2ccc(-c3cccnc3)cc2)c2sccc2n1 | 857 nM (active) |
| Cc1ccc(N2CCC(CNc3nc(-c4ccccc4C(C)C)ncc3C)CC2)cn1 | 171 nM (active) and 60.7 nM (active) |
| Fc1cnc(-c2ccccc2C(F)F)nc1NCc1ccc(-n2ccnn2)cc1 | 1210 nM (active) |
| FC(F)(F)c1ccccc1-c1nc(NCc2ccc(-c3cncnc3)cc2)c2ccccc2n1 | 1920 nM (active) |
| CC(C)c1ccccc1-c1nc(NCc2ccc(-c3cccnc3)cc2)c2ccsc2n1 | 242 nM (active) |
| FC(F)(F)c1ccccc1-c1nc(NCc2ccc(-c3cccnc3)cc2)c2[nH]cnc2n1 | 607 nM (active) |
| Cc1cnc(-c2ccccc2C(C)O)nc1NCc1ccc(-c2cccnc2)cc1 (stereo not given) | 1360 nM (active) |
| Cc1ccc(-c2ccc(C(C)Nc3nc(-c4ccccc4C(C)C)ncc3C)cc2)cn1 (stereo not given) | 341 nM (active) |
| Cc1ccc(-c2ccc(CNc3nc(-c4ccccc4C(C)C)ncc3C)cc2)cn1 | 42.9 nM (active) |
| Cc1cnc(-c2ccccc2C(C)C)nc1NCc1cccs1 | 215 nM (active) |
| Cc1cccc(CNc2nc(-c3ccccc3C(C)C)ncc2C)c1 | 136 nM (active) |
| CC(C)c1ccccc1-c1nc(NCc2ccc(-c3cccnc3)cc2)c2[nH]cnc2n1 | 121 nM (active) |
| CC(Nc1nc(-c2ccccc2C(F)(F)F)nc2ccccc12)c1ccc(-c2ccncc2)cc1 (stereo not given) | 5410 nM (active) |

| Structure (SMILES) | Potency |
| --- | --- |
| FC(F)(F)c1ccccc1-c1nc(NCc2ccc(C3CCCCC3)cc2)c2ccccc2n1 | 6810 nM (active) |
| CC(C)c1ccccc1-c1ncc(N(C)C)c(NCc2ccc(-c3cccnc3)cc2)n1 | 152 nM (active) |
| CC(C)c1ccccc1-c1ncc(F)c(NC(C)(C)c2ccc(-c3cccnc3)cc2)n1 | 192 nM (active) |
| Cc1cc(NCc2ccc(-c3cccnc3)cc2)nc(-c2ccccc2C(C)C)n1 | 482 nM (active) |
| Cc1cnc(-c2ccccc2C(C)C)nc1NCC1CCN(c2cccnc2)CC1 | 48.2 nM (active) |
| CC(C)c1ccccc1-c1ncc(F)c(NCC2CCN(c3cnccn3)C2)n1 (stereo not given) | 4290 nM (active) |
| CC(C)c1ccccc1-c1ncc(F)c(NCC2CCN(c3cccnc3)CC2)n1 | 96.1 nM (active) |
| Cc1cnc(-c2ccccc2C2COC2)nc1NCc1ccc(-n2ccnn2)cc1 | inactive |
| FC(F)(F)c1ccccc1-c1nccc(NCc2ccc(-c3cccnc3)cc2)n1 | 541 nM (active) |
| CC(C)c1ccccc1-c1ncc(F)c(NCc2ccc(-c3ccn[nH]3)cc2)n1 | 152 nM (active) |
| FC(F)(F)c1ccc(-c2nc(NCc3ccc(-c4ccnc(C(F)(F)F)c4)cc3)c3ccccc3n2)cc1 | inactive |
| FC(F)(F)c1cc(-c2ccc(CNc3nc(-c4ccncc4)nc4ccccc34)cc2)ccn1 | 19200 nM (active) |
| CC(C)c1ccccc1-c1ncc(F)c(NC(C)(C)c2ccc(-n3ccnn3)cc2)n1 | 4820 nM (active) |
| Cc1cnc(-c2ccccc2C(C)C)nc1NC(C)c1ccc(-c2cccnc2)cc1 (stereo not given) | 136 nM (active) |
| COc1ccccc1-c1nc(NCc2ccc(-c3cccnc3)cc2)c2ccccc2n1 | 681 nM (active) |
| Cc1cnc(-c2ccccc2C(C)C)nc1NCC1CCN(c2cccnc2)C1 (stereo not given) | 429 nM (active) |
| Cc1cccc(C(CO)Nc2nc(-c3ccccc3C(C)C)ncc2C)c1 (stereo not given) | 1080 nM (active) |
| CC(C)c1ccccc1-c1nc(NCc2ccc(-c3cccnc3)cc2)c2cccn2n1 | 215 nM (active) |
| CC(C)c1ccccc1-c1nc(NCC2CCN(c3cccnc3)CC2)c2ccccc2n1 | 85.7 nM (active) |
| CCc1ccccc1-c1nc(NCc2ccc(-c3cccnc3)cc2)c2ccccc2n1 | 607 nM (active) |
